# Assay outcomes from PubChem.
# In the library only some 4% were active in any assay of this set; here they are far more common.
# HIF-2a block: HIF-2a reporter inhibitors, primary screen, luminescence, 786-0 RCC cells; 786-0 RCC cells HIF-2a reporter, luciferase luminescence, overnight; inhibition, % at 18.8 µM; 360,000 tested, 0.72% active; AID 624352, 2012;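 active = inhibition of the luminescence signal of 40% or more relative to plate controls, in a single-dose primary screen at 18.75 µM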
# TWEAK-Fn14 inh: inhibitors of TWEAK-Fn14 signaling, primary screen, luciferase reporter cells, uHTS; TWEAK-stimulated Fn14 reporter cells, luciferase luminescence, 8 h; inhibition, % at 10 µM; 360,000 tested, 2% active; AID 1159606, 2016; in the data active = inhibition above about 50%
# CF NFkB block: inhibitors of PAF-induced NF-kB signaling, primary screen, cell-based, GFP fluorescence, uHTS. KKLEB NF-kB-GFP reporter, GFP fluorescence overnight. inhibition, % at 5 µM. 360,000 tested, 0.86% active;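 active = at least 50% inhibition at 5 µM, scaled per plate between neutral and stimulator controls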;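 also: PAF is a Pseudomonas aeruginosa culture filtrate used as stimulus; plate controls were PAF-stimulated DMSO wells for no effect and unstimulated DMSO wells for full effect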
# KKLEB tox: cytotoxicity in KKLEB CF airway cells, primary screen, cytotoxicity control for CF NF-kB inhibitor project, cell-based, uHTS, fluorescence assay plates. activity change (cytotoxicity), % at 5 µM. KKLEB CF airway cells viability, ATPlite luminescence, overnight; active compounds read low; cells stimulated with P. aeruginosa culture filtrate. 360,000 tested, 0.36% active;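 active = corrected activity change at or below -50% at 5 µM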
# Peg3 prom inh: Peg3 promoter-driven luciferase inhibitors, primary screen, cell-based, HeLa, luciferase luminescence; HeLa PEG-Prom luciferase reporter, overnight; inhibition, % at 20 µM; 360,000 tested, 1.7% active; AID 588405, 2011;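 active = inhibition of at least 50% at 20 µM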
# TROY NFkB inh: inhibitors of TROY-driven NF-kB signaling, primary screen, Q293 LMP1-TROYcd cells, NF-kB luciferase, uHTS | Q293 LMP1-TROYcd NF-kB luciferase reporter, 4 h | inhibition, % at 10 µM | 360,000 tested, 0.98% active | AID 1347056, 2019;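 active = compounds whose plate-normalised and pattern-corrected inhibition of the luciferase reporter signal at the single screening dose is 50% or more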
# Numbers without * were called inactive; . = not tested or not shown.
SMILES,HIF-2a block,TWEAK-Fn14 inh,CF NFkB block,KKLEB tox,Peg3 prom inh,TROY NFkB inh
O=S(=O)(Nc1cccc(-c2ccc(N3CCCCCC3)nn2)c1)c1ccccc1Cl,-136.6,11.2,21.4,-2.4,-98.7,-8.2
N/C(=N\OC(=O)/C=C/c1ccccc1)c1cccnc1,-188.0,-32.6,-4.9,10.1,-175.7,-70.7
CCc1nnc(NC(=O)CCC(=O)N2CCN(C3c4ccccc4-c4ccccc43)CC2)s1,-29.5,70.2*,-5.7,6.4,-14.7,77.5*
COc1ccc(-c2cc3c(=O)n(CC(=O)NCCCN4CCN(Cc5ccccc5)CC4)ncn3n2)cc1,-41.1,22.6,2.9,-41.2,-75.2,-11.8
CC(=NNC(=S)N1CCN(c2ccccn2)CC1)c1nccs1,-129.4,104.3*,65.5*,5.8,24.2,12.8
Cc1cc(C(=O)COC(=O)c2ccc[nH]c2=O)c(C)n1-c1ccc(F)cc1,20.5,64.5*,-2.7,-9.1,3.2,70.2*
Cc1ccc(C(C)C)c(OCC(=O)NN2C(=O)c3ccccc3C2=O)c1,16.5,3.3,-9.4,10.1,-5.2,-4.7
CC(C)=CCc1cc([C@@H]2CC(=O)c3ccc(O)c(CC=C(C)C)c3O2)ccc1O,-28.4,57.8*,35.2,-7.4,17.2,43.3
CCN(CC)S(=O)(=O)c1cc(NC(=O)c2ccc(Br)s2)ccc1C,-196.6,41.6,4.2,2.6,-154.6,4.4
OC(CNCC(c1ccc(Cl)cc1Cl)c1c[nH]c2ccccc12)c1ccccc1 (stereo not drawn),17.5,74.0*,19.0,-16.8,109.8*,78.9*
O=C1C2CC=CCC2C(=O)N1c1ccc(Cc2ccncc2)cc1 (stereo not drawn),7.7,6.0,3.6,-8.2,7.5,16.8
COc1ccc(C(=O)NC(C)c2ccccc2)cc1Br (stereo not drawn),1.6,7.5,11.0,0.9,12.8,3.9
CCOC(=O)C1CCN(C(=O)/C=C/c2ccccc2OC)CC1,16.1,59.0*,0.1,4.2,-12.9,-9.4
Cc1ccc(S(=O)(=O)NN2Cc3ccccc3C2=N)cc1,12.6,2.9,-8.2,-1.8,21.0,-9.8
CCCCNc1c(-c2ccc(OC)c(SC3CCCCC3)c2)nc2cc(C)ccn12,-17.5,27.1,27.9,-3.5,56.2*,17.4
CCc1nc(NCC2CCCO2)c2oc3ccccc3c2n1 (stereo not drawn),18.8,86.9*,3.2,2.2,11.4,.
Cc1ccc2nc(-c3ccccc3)oc(=O)c2c1,-90.2,107.8*,-2.6,-0.4,-22.2,-13.2
Cc1ccc(OC(=O)Nc2ccccc2)cc1,-310.0,-12.9,0.3,-4.2,-245.4,-65.6
CCN(C(=S)Nc1cccc2ccccc12)c1ccccc1,7.6,83.0*,-7.9,-0.8,20.4,31.5
CCCCCCCCNS(=O)(=O)CCNCc1ccc(OC)cc1,13.0,3.3,11.0,-18.6,61.1*,6.5
Cc1ccc(S(=O)(=O)CC(CN2CCOCC2)N2CCOCC2)cc1 (stereo not drawn),9.0,11.4,-11.3,12.7,6.1,-3.3
Cc1ccc(CNc2nnnn2C)cc1,19.8,-0.7,-4.5,7.1,10.0,6.4
CCN1CCN(c2cc(C)c3cc(NC(=S)N4CC(C)CC(C)C4)ccc3n2)CC1 (stereo not drawn),6.1,14.1,-14.3,8.3,14.7,53.6*
COc1ccc(-c2cnc3c(NC(C)=O)cc(-c4ccsc4)cn23)cc1OC,-0.9,-21.1,-6.5,-4.1,19.1,-2.9
CC1=NN(c2ccc(Cl)cc2)C(=O)C1C(c1ccccc1O)c1c(C)[nH]n(-c2ccc(Cl)cc2)c1=O (stereo not drawn),11.6,49.2,65.1*,-50.3*,11.0,8.9
CN(C(=O)/C=C/c1cnc2ccccc2c1)C1CCCCC1,-70.3,52.4*,-11.3,-0.6,-146.3,31.8
CC(C1CC1)N(Cc1ccccc1)C(=S)Nc1ccccc1Cl (stereo not drawn),10.2,6.6,-4.8,-3.2,0.7,85.7*
O=S(=O)(Nc1nc2ccccc2nc1N1CCc2ccccc2C1)c1ccc(Cl)cc1,-119.1,71.9*,20.1,-3.4,-114.2,24.4
